Potency and activation data for 40 molecules are collected here from PubChem BioAssay AID624305 (National Center for Advancing Translational Sciences (NCATS), 2012).

Inconclusive results are not listed. Where a call stands in place of a potency, no number is given. Calls of active or inactive are those of the source. The call rests on the fitted dose curve; in most records, active means well fitted activation curve with a large enough effect; inconclusive means small, poorly fitted or top-dose-only effect; inactive means no such curve, though single readings can be large or run the other way.
Potency means the concentration at half of the fitted maximal effect.

The assay in a line: qHTS assay for re-activators of p53 using a Luc reporter: Hit Validation. Further: nearly all actives have a fitted effect of over 75% in size. Particulars: p53-responsive luciferase reporter cells, luminescence, H1299 line expressing heat-sensitive Ala138Val p53; series mostly up to 46.1 µM. The text has this:
The p53 tumor suppressor plays a key role in suppression of tumorigenesis and in human carcinogenesis. It is frequently found inactivated in human cancers, mainly by point mutation. These point mutations are found in a wide variety of human cancers and a majority of them affect the DNA binding domain of the protein. The point mutations either alter native p53 conformation or abolish DNA contact. Additionally, cancer cells with p53 mutations are more resistant to chemo-radiation therapies.
In order to find activators to reactivate this important protein, a cell-based screen for p53-dependent luciferase-reporter expression was developed. A p53-null H1299 lung cancer cell line was stably co-transfected with a temperature sensitive p53 mutant, p53-A138V, and a p53-responsive BP100-luciferase reporter. This cell model has previously been characterized in a gene chip profiling experiment for p53 activation. By lowering the culture temperature from 37 deg C (mutant p53 conformation) to 32 deg C (w.t. p53 conformation), a 30-60 fold increase in activation of luciferase activity is observed. At assay temperate, 37 deg C, basal reporter expression is very low and after the addition of detection reagent, a luminescent read-out is carried out. This is the hit validation assay, confirming the hits identified from the primary screen.
NIH Chemical Genomics Center [NCGC]
NIH Molecular Libraries Probe Production Centers Network [MLPCN]
Assay Provider (PI): Yi Sung, University of Michigan at Ann Arbor
5ul of 1000 cells per well are dispensed in all wells except column 4, into white solid-bottom TC-treated Kalypsys plates. The cells are kept in Opti-MEM and supplemented with 10% FBS and dispensed using a Multidrop (Thermo). Then using the Kalypsys pin-tool, 23nl of compounds are pinned. The compounds are starting concentration at 10mM, with 1:5 dilution, 4 points, and the control compound nocodazole is pinned in column 1 at 25mM, 1:3 dilution, in duplicate, 25mM nocodazole is pinned in column 2. Please note, all concentrations are working concentrations. 5ul of 1pM purified luciferase enzyme is dispensed using the Kalypsys dispenser in column 4. Plates are incubated for 24 hrs at 37 deg C, 5% CO2, and 95% humidity. Then 4ul of the detection reagent Amplite (ABD Bioquest) is added using the Kalypsys dispenser. Plates are incubated for 10 min at ambient room temperature and are then read on the ViewLux (Perkin Elmer) using a clear filter for a luminescent read-out.
For orientation: qHTS replaces the single test concentration by a dilution series.
As for `Cc1ccccc1C(=O)Nc1ccc(Br)cn1`, the Potency is 3.66 µM (active).

Turning to `c1ccc(-c2ccc(-c3ccccn3)nn2)nc1`, the Potency was 0.082 µM (active).

For `Cc1cccc(NC2SC(=O)N(c3ccccc3)C2=O)c1` (stereo not given), the Potency result is “inactive”.

On to `COc1ccccc1C(=O)O/N=C(\N)c1ccccc1Cl`, for which the Potency result was “inactive”.

As for `S=C(Nc1ccccc1)Nc1nc2ccccc2n1CCOc1ccc(Br)cc1`, the Potency entry is “inactive”.

`O=C(CC1NC2CCCCC2NC1=O)Nc1ccc2c(c1)OCO2` (stereo not given): the Potency result was “inactive”.

For `NC(=O)c1cc2ccc(O)cc2oc1=Nc1ccccc1`, the Potency entry was “inactive”.

As for `ON=C1c2cc(OCCN3CCCCC3)ccc2-c2ccc(OCCN3CCCCC3)cc21`, the Potency result was “inactive”.

As for `CC(C)CCn1cnc2c(sc3nc4c(cc32)CSC(C)(C)C4)c1=O`, the Potency is 0.517 µM (active).

For `O=C(Oc1ccccc1/C=C\C(=O)c1cc2ccccc2o1)c1cccc(F)c1`, the Potency is 0.206 µM (active).

Consider `O=C(Nc1cccc(N=Cc2cc(Cl)cc(Br)c2O)c1)c1ccco1`, for which the Potency entry was “inactive”.

Take `Cc1ccc(C)n1-c1cccc(NC(=O)c2ccccc2)c1`: the Potency result was “inactive”.

`O=C(c1cccs1)c1coc2ccc(O)cc12`: the Potency is 16.4 µM (active).

As to `CS(=O)(=O)N1CCC(C(=O)Nc2cc(Cl)c(Cl)cc2Cl)CC1`, the Potency entry is “inactive”.

As for `Cc1ccc(C(=O)OCC(=O)NCC2COc3ccccc3O2)cc1` (stereo not given), the Potency entry was “inactive”.

Consider `N#C/C(=C/c1cccnc1)c1ccccc1`, for which the Potency entry was “inactive”.

On to `O=C(Nc1ccc2c(c1)OCO2)c1cc(Cl)ccn1`, for which the Potency is 4.61 µM (active).

Turning to `Cn1c(C(=O)Nc2ccc3c(c2)OCCO3)cc2sccc21`, the Potency was 5.8 µM (active).

On to `O=C(Nc1ccc(Cl)cn1)C1CCN(c2ncnc3c2nc2n3CCCCC2)CC1`, for which the Potency entry is “inactive”.

For the molecule `c1ccc(-c2nnc(-c3ccccn3)nc2NC2CCCCC2)cc1`, the Potency is 18.4 µM (active).

For `O=C(/C=C/c1ccco1)Nc1ccc2nn(-c3ccccc3)nc2c1`, the Potency result was “inactive”.

For the molecule `CCCN(C(=O)c1cccc(S(=O)(=O)N2CCCc3ccccc32)c1)C1CCS(=O)(=O)C1` (stereo not given), the Potency entry is “inactive”.

On to `N#Cc1nc(COc2ccccc2)oc1N1CCOCC1`, for which the Potency entry was “inactive”.

In the case of `CCOc1ccc(-c2nnc(SCC(=O)N3CCNC3=O)o2)cc1`, the Potency was 2.06 µM (active).

Regarding `Cc1ccc(NC(=O)Nc2ccccc2)c(Br)c1`, the Potency is 8.2 µM (active).

As for `CCCN1CCC(=NNC(=O)CSc2cc(C)c(Br)cc2C)CC1`, the Potency result was “inactive”.

Consider `c1ccc(-c2cn3nc(-c4ccccc4)cnc3n2)cc1`, for which the Potency was 0.92 µM (active).

On to `Cc1ccc(CCc2nnc(SCC(=O)Nc3cccc(Cl)c3)n2-c2ccccc2)o1`, for which the Potency result was “inactive”.

Consider `C/C(=N/NC(=O)c1ccc2c(c1)OCO2)c1ccc(NC(=O)C(F)(F)F)cc1`, for which the Potency was 9.2 µM (active).

On to `O=c1cc(-c2ccc3c(c2)OCCO3)oc2ccc(Cl)cc12`, for which the Potency was 0.82 µM (active).

Turning to `CC(C)(C)OC(=O)N1CCC(C(=O)Nc2ccc3c(c2)CCC3)CC1`, the Potency is 23.1 µM (active).

Take `CCOC(=O)N1CCN(S(=O)(=O)c2ccc(C(=O)NNc3nc4cc(C)cc(C)c4s3)cc2)CC1`: the activation was 6.68% [at 9.22 µM] (inactive).

As for `CN1CCN(C(=O)CCCN2C(=O)/C(=C/c3ccc(Cl)cc3)SC2=S)CC1`, the Potency is 9.2 µM (active).

As to `O=C(N/N=C/c1cn(-c2ccccc2)nc1-c1cc2ccccc2o1)c1ccccc1Br`, the Potency is 7.31 µM (active).

Turning to `CN1CCN(C(=O)c2cc3ccccc3cc2O)CC1`, the Potency result was “inactive”.

With `O=C(O)C1CC(=O)N(c2ccc(Br)cc2)C1` (stereo not given), the Potency result is “inactive”.

In the case of `CCCCCNC(=O)N[C@H](C(=O)O)C(C)C`, the Potency entry is “inactive”.

As for `O=C(NC(=S)NCCc1ccccc1)C1CCCCC1`, the Potency is 23.1 µM (active).

On to `COc1ccc(-n2cnc3c(cnn3CCC#N)c2=N)cc1`, for which the Potency entry is “inactive”.

`Cc1cccc(C(=O)OCC(=O)N2CCCCCC2)c1O`: the Potency was 5.17 µM (active).
